The list is not random: actives were taken first. Their share in the collection is about 1.1%.
PrP UTR inh: suppresses PrP 5' UTR mRNA reporter expression. cell-based PrP 5' UTR mRNA reporter, plate reader. inhibition, % (test concentration not listed). 340,000 tested, 0.35% active. AID 488862; in the data active means inhibition above about 52%
BJeLR lethal: BJeLR cell viability loss | 300,000 tested, 0.17% active | inhibition, % (no concentration beside the values) | BJeLR (HRASV12) viability, CellTiter-Glo ATP luminescence, 48 h; in the data active means inhibition above about 50%
PrPC TRFRET: cell surface PrPC inhibition, primary TR-FRET screen; P04156; TR-FRET read-out; inhibition, % at 13.8 µM; 370,000 tested, 0.43% active; AID 720596; in the data active means inhibition above about 24%
MazF activator: increases E. coli MazEF RNase cleavage of RNA; FAM/BHQ RNA-DNA oligo cleavage fluorescence, 5 h; activation, % at 20 µM; 350,000 tested, 0.32% active; AID 504720; in the data active means activation above about 50%
PrPC confirm: confirmation of inhibitors of cell surface human prion protein | shares compounds with PrPC TRFRET | cell surface PrPC level, TR-FRET | inhibition, % at 13.8 µM | 1,500 tested, 65% active; in the data active means inhibition above about 25%
LD9 tox: counter-screen for PrPc inhibitors: cytotoxicity in LD9 cells; shares compounds with PrPC TRFRET; luminescence viability; inhibition, % at 13.8 µM; 1,500 tested, 29% active; in the data active means inhibition above about 9.5%
Numbers stand for hits; i = inactive; nt = no result shown.

SMILES	PrP UTR inh	BJeLR lethal	PrPC TRFRET	MazF activator	PrPC confirm	LD9 tox
CC(=O)Nc1ccc(S(=O)(=O)NCc2ccc3c(c2)cc(C)n3C)cc1	i	i	34.5	i	i	i
CSc1nc2ccc(NC(=O)c3ccco3)cc2s1	i	i	i	i	nt	nt
COC(=O)[C@]12C[C@H](CC(=O)NCCCN3CCCC3=O)C(=O)N(CCC3=CCCCC3)C1=C[C@H](COCc1ccccc1)O[C@@H]2C	nt	nt	i	nt	nt	nt
CC(C)(C)OC(=O)NCCCCCc1cn([C@@H](CO)C(=O)NCCCCCCCCCCC(=O)N2CCN(C(=O)OC(C)(C)C)CC2)nn1	i	nt	53	i	34	36
Cc1cc(C(=O)OCC(=O)N2CC(=O)Nc3ccccc32)no1	i	i	i	i	nt	nt
COC(=O)[C@]12C[C@H](CC(=O)NCc3ccccc3)C(=O)N(CCC3=CCCCC3)C1=C[C@H](C1CCCC1)O[C@@H]2C	nt	nt	i	nt	nt	nt
O=[N+]([O-])c1cccc(C2CC(c3ccccc3)=NN2c2ccccc2)c1 (stereo not drawn)	i	i	i	i	nt	nt
Cc1ccccc1C(=O)N[C@@H](Cc1cccnc1)C(=O)N1CCC[C@H]1C(=O)NCCc1ccccc1Cl	nt	nt	i	nt	nt	nt
Cc1cc2cc(CNC(=O)c3ccc(S(=O)(=O)N4CCCCC4)cc3)ccc2[nH]1	i	i	28.9	i	i	i
Cc1cc2cc(CNC(=O)c3ccc(S(=O)(=O)N4CCOCC4)cc3)ccc2n1C	i	i	42.9	i	44.6	i
O=C(Nc1ccc(-c2nc3ccccc3o2)cc1)c1cc(-n2cnnc2)ccc1Cl	i	i	i	i	nt	nt
Cc1ccc(-n2c(SCC(=O)c3ccc4ccccc4c3)nnc2-c2cccnc2)cc1	nt	nt	i	nt	nt	nt
COC(=O)c1cc(Br)c(=O)n(-c2nccs2)c1	i	i	49	i	94	i
COc1ccc(NC(=O)Nc2ccc3c(c2)C(=O)N([C@H](C)CO)C[C@H](C)[C@H](CN(C)C)OCCCC[C@@H](C)O3)cc1	nt	nt	i	nt	nt	nt
CCC(C)NC(=O)C(NS(=O)(=O)c1ccc2c(c1)c(=O)n(C)c(=O)n2C)c1ccccc1 (stereo not drawn)	i	nt	42.1	i	i	i
O=C(c1ccc2c(c1)C(=O)NC2=O)c1ccc2c(c1)C(=O)NC2=O	nt	nt	i	nt	nt	nt
Cc1cc2cc(CNS(=O)(=O)c3ccc4ccccc4c3)ccc2n1C	i	i	43.2	i	37.0	i
CCOc1ccc(-c2cc(C(=O)NCCCn3ccnc3)c3cc(Br)ccc3n2)cc1	i	i	25	i	82	i
CCCCOCCCNC(=O)C[C@@H]1C(=O)N(CCc2ccc(Cl)cc2)C2=CCCCC[C@]21C(=O)OC	nt	nt	i	nt	nt	nt
COc1ccc(C(=O)C[n+]2cc(Br)cc3ccccc32)cc1[N+](=O)[O-]	i	i	26.7	i	i	i
Fc1ccc(-c2cc(-c3nnc4sc(-c5ccco5)nn34)[nH]n2)cc1	nt	nt	i	nt	nt	nt
O=c1ccn2c(n1)OC1CC2OC1COC(c1ccccc1)(c1ccccc1)c1ccccc1 (stereo not drawn)	nt	nt	i	nt	nt	nt
FC(F)(F)c1ccc2nc(CNc3nc(N4CCOCC4)nc4c3ncn4-c3ccsc3)[nH]c2c1	nt	nt	40.9	nt	36.8	16.7
Cc1ccc(C(C)C)c(OCc2ccc(C(=O)N/N=C/c3ccc(O)cc3O)cc2)c1	i	i	38	i	43	17
CC(C)CCNC(=O)C(c1ccc(O)cc1)N(Cc1cccs1)C(=O)C1COc2ccccc2O1 (stereo not drawn)	i	i	24.8	i	i	i
SMILES	PrP UTR inh	BJeLR lethal	PrPC TRFRET	MazF activator	PrPC confirm	LD9 tox
CN1CCCN(S(=O)(=O)c2ccc3c(c2)CCC(=O)N3)CC1	nt	nt	i	nt	nt	nt
COc1ccc2[nH]c3c(C)c4ccncc4c(C)c3c2c1	i	101	34	i	34	42
Nc1ncnc2c1ncn2[C@@H]1O[C@H](CNCc2ccc(OCc3ccccc3)cc2)[C@@H](O)[C@H]1O	i	nt	i	i	nt	nt
Cc1nn(C(C)C(=O)O)c(=O)c2c1sc1ccccc12 (stereo not drawn)	i	i	45.3	i	59.6	i
COc1ccccc1CNC(=O)C[C@H]1CC[C@H]2[C@@H](COc3ccc(NC(=O)Nc4ccccc4)cc3C(=O)N2C)O1	nt	nt	i	nt	nt	nt
CCc1ccccc1N(C)S(=O)(=O)c1ccc2[nH]cc(C(=O)N3CCc4ccccc43)c(=O)c2c1	i	i	100	i	i	i
O=C(O)c1ccc(NC(=O)C2CC=CCC2C(=O)O)cc1 (stereo not drawn)	i	i	31.4	i	i	i
CCCCNc1cccc2c1S(=O)(=O)N[C@H](Cc1ccccc1)CO2	nt	nt	i	nt	nt	nt
O=c1[nH]c(=O)n(-c2ccc(F)cc2)c(O)c1/C=C1\C=Nc2ccccc21	i	i	i	i	nt	nt
CCOc1cc(N2CCC(O)CC2)ccc1Nc1ncc2c(n1)N(C)c1ccccc1C(=O)N2C	nt	nt	i	nt	nt	nt
c1ccc2cc3[nH]c(CNc4nc(N5CCOCC5)nc5c4ncn5-c4ccsc4)nc3cc2c1	nt	nt	25.4	nt	37.6	13.3
Cc1cnc(NC(=O)c2cc(S(=O)(=O)N(C)C)ccc2N2CCCC2)s1	nt	nt	72.1	i	79.3	i
CC(=O)N1CCN(S(=O)(=O)c2ccc3c(c2)oc(=O)n3C)CC1	nt	nt	i	nt	nt	nt
CN1CCCCC(NC(=O)c2ccc(Cl)cc2Cl)C1=O (stereo not drawn)	nt	nt	i	nt	nt	nt
C#CCN(Cc1cccc(F)c1)C(=O)c1nnc2c3ccccc3n(S(=O)(=O)c3ccc(C)cc3)c2n1	nt	nt	i	nt	nt	nt
O=C(NNc1ccccc1Br)C(O)(c1cccc(C(F)(F)F)c1)c1cccc(C(F)(F)F)c1	i	i	30.1	i	i	i
O=c1oc2cc(O)ccc2c2ccccc12	i	i	28	i	33	i
Cc1cc2cc(CNC(=O)c3ccc(S(=O)(=O)N(C)C)cc3)ccc2n1C	i	i	53.6	i	36.4	i
O=C(Nc1nccs1)C1(C(=O)C2CC2)CC(c2ccccn2)=NO1 (stereo not drawn)	nt	nt	i	nt	nt	nt
Cc1snc2sc(C(=O)c3ccc(Br)cc3)c(N)c12	i	i	i	i	nt	nt
C[C@H](O)[C@@H]1C(=O)N2CCc3c([nH]c4ccccc34)[C@@H]2C[C@@H]1N(C)C(=O)OCc1ccccc1	nt	nt	i	nt	nt	nt
CCc1cccc(NC(=O)c2cc(S(=O)(=O)N(C)C)ccc2N2CCCC2)c1	i	i	30.2	i	36.1	i
S=C(NCCc1ccccc1)N1CCn2cccc2C1c1cccnc1 (stereo not drawn)	i	i	32.0	i	i	i
CC(=O)N/N=C/c1c(C)[nH]n(-c2ccccc2)c1=O	i	i	i	i	nt	nt
CCOC(=O)/C(=C\Nc1ccc(OCc2ccccc2)cc1)NC(=O)c1ccccc1	nt	nt	i	nt	nt	nt
COCc1cc(N2CCNC[C@H]2C)ccc1N1CCN(Cc2ccccc2)[C@@H](C)C1	nt	nt	i	nt	nt	nt
Cc1ccc(NC(=O)c2ccc(Nc3c([N+](=O)[O-])cc([N+](=O)[O-])cc3[N+](=O)[O-])cc2)cc1	i	i	25	i	i	37
Nc1[nH]c2cc(C(F)(F)F)ccc2c1C(=O)NC1CCCCC1	nt	nt	i	nt	nt	nt
COc1ccc(C(=O)NCCSc2ccc(C)cc2)cc1	i	i	57.0	i	i	i
